In all, about 330,000 compounds went through this assay and about 5,800 (1.8%) were called active. For the sample, actives were picked, then their nearest neighbours and some compounds at random. Unmarked numbers belong to inactive results. No stated cut-off is given here; in the data, active means inhibition mostly above about 38% (no sharp cut-off); inactive means mostly below about 40%.
These molecules were tested against Orexin/Hypocretin receptor type 1 (Homo sapiens) (UniProt O43613) (assay: blocks the human orexin 1 receptor (AID 485270;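 further: 0% = agonist challenge alone and 100% = reference antagonist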)). Conditions: OX1R-expressing cells, FRET antagonist read-out; at 6.6 µM; stronger effect = higher value.
Chain of Orexin/Hypocretin receptor type 1 (Homo sapiens) (O43613 whole entry, looked up): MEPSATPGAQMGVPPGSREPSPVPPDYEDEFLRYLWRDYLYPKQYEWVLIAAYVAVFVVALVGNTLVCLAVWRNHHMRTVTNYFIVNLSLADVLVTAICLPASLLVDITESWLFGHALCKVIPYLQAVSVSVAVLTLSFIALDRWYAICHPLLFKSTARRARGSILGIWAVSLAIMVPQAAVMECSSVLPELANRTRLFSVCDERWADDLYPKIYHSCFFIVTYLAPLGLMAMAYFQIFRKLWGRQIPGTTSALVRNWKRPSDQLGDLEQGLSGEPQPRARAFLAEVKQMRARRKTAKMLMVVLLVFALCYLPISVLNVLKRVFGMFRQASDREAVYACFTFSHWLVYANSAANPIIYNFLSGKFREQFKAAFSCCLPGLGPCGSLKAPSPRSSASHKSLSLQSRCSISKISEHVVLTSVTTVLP

In order of falling inhibition:
1. Cc1cc(C(=O)Cn2cnc3cc([N+](=O)[O-])ccc3c2=O)c(C)n1CC1CCCO1 (stereo not drawn)  53.2%
2. O=C1N=C(N2CCCC2)S/C1=C\c1cccc(Br)c1  35.7%
3. CCOc1cc(/C=C2\SC(N3CCCCC3)=NC2=O)ccc1O  25.6%
4. O=C(Cn1cnc2cc([N+](=O)[O-])ccc2c1=O)NC(=O)NCc1ccccc1  23.1%
5. CC(C)(C)OC(=O)C[C@@H]1C/C=C\C[C@@H](CC(=O)N[C@@H](CO)Cc2ccccc2)C(=O)N2CCC[C@H]2COC1=O  16.2%
6. COC(=O)c1ccc(CNC(=O)c2ccc(S(=O)(=O)N3CCCCCC3)cc2)cc1  13.9%
7. CCOC(=O)[C@H]1[C@H]2COc3ccccc3[C@@H]2N2C(=O)CN(Cc3ccccc3)C(=O)[C@@]12C  11.5%
8. COc1cc(S(=O)(=O)N2CCN(C(=O)C3CC3)CC2)ccc1NC(C)=O  10.5%
9. CCOc1cc(/C=N/NC(=O)c2cccc(S(=O)(=O)N3CCOCC3)c2)ccc1OCC(=O)N(C)C  10%
10. COc1ccccc1N(CC(=O)Nc1ccc(C)cc1Cl)S(=O)(=O)c1cccs1  9.45%
11. COc1ccccc1-n1c(-c2cc(-c3ccco3)[nH]n2)n[nH]c1=S  4.56%
12. COc1ccc(C(=O)COC(=O)c2c(C)noc2C)cc1Cl  3.93%
13. COc1cc(/C=C/C(=O)OCC(=O)NC2CC2)cc(OC)c1OC  3.2%
14. Cc1ccc(C2(C)NC(=O)N(CC(=O)N3CC(=O)Nc4ccccc43)C2=O)cc1 (stereo not drawn)  2.94%
15. COc1ccccc1NS(=O)(=O)c1ccc(C)c(C(=O)NNC(=O)c2csc(N3CCOCC3)n2)c1  2.72%
16. O=C(Nc1ccc(N2CCOCC2)cc1)c1cccc(S(=O)(=O)N2CCOCC2)c1  1.87%
17. O=C(Cn1cc(C(F)(F)F)ccc1=O)Nc1ccc2c(c1)OCCO2  1.4%
18. COc1ccc(S(=O)(=O)N(C)C[C@@H]2Oc3ccc(NS(=O)(=O)c4cn(C)cn4)cc3C(=O)N([C@@H](C)CO)C[C@@H]2C)cc1  1.11%
19. CS(=O)(=O)n1nc(-c2ccco2)nc1N  -7.64%

In the case of Cn1c(-c2ccco2)nc2cc3ccccc3cc21, the inhibition was 68.2% (active).
In the case of O=C(N/N=C/c1ccc([N+](=O)[O-])o1)c1cccc(S(=O)(=O)N2CCOCC2)c1, the inhibition was 44.6% (active).
In the case of CCN1C(=O)/C(=C2\SC(N3CCCCC3)=NC2=O)c2ccccc21, the inhibition was 42.2% (active).
In the case of CC(C)(C)NC(=O)Cn1cnc2cc([N+](=O)[O-])ccc2c1=O, the inhibition was 132% (active).
